{"source": "the supplement of paper PMC8728848", "experiment_in_all_cases": "glycan array binding signal (z-score within array); higher = stronger binding", "conditions_in_all_cases": "glycan notation: IUPAC condensed, linker removed", "key": {"Gal3S(b1-3)GalNAc": {"target": "Gal3S(b1-3)GalNAc", "in_short": "(§1)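 From the Consortium for Functional Glycomics database, 3228 arrays were curated, keeping only those whose protein sequence was available. Binding is given as a within-array Z-score averaged across arrays sharing a protein sequence and across linkers. Negative Z-scores can be read as non-binding.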"}, "Gal3S(b1-4)Glc": {"target": "Gal3S(b1-4)Glc", "in_short": "as §1"}, "Gal6S(b1-3)GlcNAc": {"target": "Gal6S(b1-3)GlcNAc", "in_short": "as §1"}, "Gal6S(b1-3)GlcNAc6S": {"target": "Gal6S(b1-3)GlcNAc6S", "in_short": "as §1"}, "GalNAc(b1-3)GalNAc": {"target": "GalNAc(b1-3)GalNAc", "in_short": "as §1"}, "[1]": {"target": "GalNAc(b1-4)GlcNAc(b1-3)GalNAc(b1-4)GlcNAc", "in_short": "as §1"}, "Glc(b1-4)Glc": {"target": "Glc(b1-4)Glc", "in_short": "as §1"}, "GlcA(b1-3)Gal": {"target": "GlcA(b1-3)Gal", "in_short": "as §1"}, "[2]": {"target": "GlcA3S(b1-3)Gal(b1-4)GlcNAc(b1-3)Gal(b1-4)Glc", "in_short": "as §1"}, "[3]": {"target": "GlcNAc(a1-4)Gal(b1-4)GlcNAc(b1-3)Gal(b1-4)[Fuc(a1-3)]GlcNAc(b1-3)Gal(b1-4)[Fuc(a1-3)]GlcNAc", "in_short": "as §1"}, "[4]": {"target": "GlcNAc(b1-2)Gal(b1-3)GalNAc", "in_short": "as §1"}, "[5]": {"target": "GlcNAc(b1-2)Man(a1-3)[GlcNAc(b1-2)Man(a1-6)]Man(b1-4)GlcNAc(b1-4)GlcNAc", "in_short": "as §1"}, "[6]": {"target": "GlcNAc(b1-2)[GlcNAc(b1-4)]Man(a1-3)[GlcNAc(b1-4)][GlcNAc(b1-2)Man(a1-6)]Man(b1-4)GlcNAc(b1-4)GlcNAc", "in_short": "as §1"}, "[7]": {"target": "GlcNAc(b1-2)[GlcNAc(b1-6)]Man(a1-6)[GlcNAc(b1-2)Man(a1-3)]Man(b1-4)GlcNAc(b1-4)[Fuc(a1-6)]GlcNAc", "in_short": "as §1"}, "[8]": {"target": "GlcNAc(b1-3)Gal(b1-4)GlcNAc(b1-3)Gal(b1-4)GlcNAc(b1-2)Man(a1-3)[GlcNAc(b1-3)Gal(b1-4)GlcNAc(b1-3)Gal(b1-4)GlcNAc(b1-2)Man(a1-6)]Man(b1-4)GlcNAc(b1-4)[Fuc(a1-6)]GlcNAc", "in_short": "as §1"}, "[9]": {"target": "GlcNAc(b1-3)Gal(b1-4)GlcNAc(b1-3)Gal(b1-4)GlcNAc(b1-3)Gal(b1-4)GlcNAc(b1-3)Gal(b1-4)GlcNAc(b1-2)[GlcNAc(b1-3)Gal(b1-4)GlcNAc(b1-3)Gal(b1-4)GlcNAc(b1-3)Gal(b1-4)GlcNAc(b1-3)Gal(b1-4)GlcNAc(b1-6)]Man(a1-6)[GlcNAc(b1-3)Gal(b1-4)GlcNAc(b1-3)Gal(b1-4)GlcNAc(b1-3)Gal(b1-4)GlcNAc(b1-3)Gal(b1-4)GlcNAc(b1-2)Man(a1-3)]Man(b1-4)GlcNAc(b1-4)[Fuc(a1-6)]GlcNAc", "in_short": "as §1"}, "[10]": {"target": "GlcNAc(b1-3)[GlcNAc(b1-4)][GlcNAc(b1-6)]GlcNAc", "in_short": "as §1"}, "[11]": {"target": "GlcNAc(b1-4)GlcNAc(b1-4)GlcNAc(b1-4)GlcNAc(b1-4)GlcNAc", "in_short": "as §1"}, "Man(a1-3)[Man(a1-6)]Man": {"target": "Man(a1-3)[Man(a1-6)]Man", "in_short": "as §1"}, "[12]": {"target": "Man(a1-3)[Man(a1-6)]Man(a1-6)[Man(a1-2)Man(a1-3)]Man(b1-4)GlcNAc(b1-4)GlcNAc", "in_short": "as §1"}, "[13]": {"target": "Neu5Ac(a2-3)Gal(b1-3)[Fuc(a1-4)]GlcNAc", "in_short": "as §1"}, "[14]": {"target": "Neu5Ac(a2-3)Gal(b1-3)]Neu5Ac(a2-3)Gal(b1-4)]GlcNAc", "in_short": "as §1"}, "[15]": {"target": "Neu5Ac(a2-3)Gal(b1-4)GlcNAc(b1-2)Man(a1-3)[GlcNAc(b1-4)][Neu5Ac(a2-3)Gal(b1-4)GlcNAc(b1-2)Man(a1-6)]Man(b1-4)GlcNAc(b1-4)GlcNAc", "in_short": "as §1"}, "[16]": {"target": "Neu5Ac(a2-3)Gal(b1-4)GlcNAc(b1-2)Man(a1-3)[Neu5Ac(a2-3)Gal(b1-4)GlcNAc(b1-2)Man(a1-6)]Man(b1-4)GlcNAc(b1-4)[Fuc(a1-6)]GlcNAc", "in_short": "as §1"}, "[17]": {"target": "Neu5Ac(a2-3)Gal(b1-4)GlcNAc(b1-3)Gal(b1-4)GlcNAc(b1-3)Gal(b1-4)GlcNAc", "in_short": "as §1"}, "[18]": {"target": "Neu5Ac(a2-3)Gal(b1-4)[Fuc(a1-3)]GlcNAc(b1-3)GalNAc", "in_short": "as §1"}, "[19]": {"target": "Neu5Ac(a2-8)Neu5Gc(a2-3)Gal(b1-4)GlcNAc", "in_short": "as §1"}}, "note": "Many of the other results were omitted from the sample, so the strongest signals are more common in it than they were.", "data": [{"binder": "PX9961KLbvu-535-38-535 (Bacteroides vulgatus) (protein) DKAYTDAESYTKGLHKIYSVWALSGQDGSSSSDISGLDAGNTALLRCWWTLQEQPTDEMKNAWNDAWCTEVNYMTWTTNKVEPIEGVYQRCMYIVALVNEFLKNIPNAPESIDKESYIAQARFNRAFAYYVLMDMFALPPFITEKNYSIEPAPLSREDLFNWIEAELNEIKPNLPSPRSEYGVADQAVASALLARMYLNAEIYTGKARYTECINACNEVIKAGYQLADNYADLFKADNGENPDTKKEIIYPIIFDGDKTQSWGMAAIIIGARGAEDKDVLLAHSGVDQGWAGFRATSNLVHLFDFQNDEEPKASEIQDKRGIFYDKGRSIDITSSVSGTFETEGWSVFKFSNLNSNGQPGKNTLWVDTDFPMFRLGDIYLMYAEAVARGGEGSKASAVEYINALRKRAYGDDKHNISENWLEENNFRNLLDERGRELYWEGIRRTDLVRFDLLTSGSYTWDFKGGINTGVGVNKRYNVYPIPVTDLTVNGNLQQNEGY", "values": [{"measurement": "glycan array binding signal (z-score)", "setting": "Gal3S(b1-3)GalNAc", "value": -0.326}, {"measurement": "glycan array binding signal (z-score)", "setting": "Gal3S(b1-4)Glc", "value": 1.38}, {"measurement": "glycan array binding signal (z-score)", "setting": "Gal6S(b1-3)GlcNAc", "value": 0.63}, {"measurement": "glycan array binding signal (z-score)", "setting": "Gal6S(b1-3)GlcNAc6S", "value": 1.44}, {"measurement": "glycan array binding signal (z-score)", "setting": "GalNAc(b1-3)GalNAc", "value": -0.606}, {"measurement": "glycan array binding signal (z-score)", "setting": "[1]", "value": -0.094}, {"measurement": "glycan array binding signal (z-score)", "setting": "Glc(b1-4)Glc", "value": -0.497}, {"measurement": "glycan array binding signal (z-score)", "setting": "GlcA(b1-3)Gal", "value": -0.742}, {"measurement": "glycan array binding signal (z-score)", "setting": "[2]", "value": -0.814}, {"measurement": "glycan array binding signal (z-score)", "setting": "[3]", "value": 0.673}, {"measurement": "glycan array binding signal (z-score)", "setting": "[4]", "value": 0.183}, {"measurement": "glycan array binding signal (z-score)", "setting": "[5]", "value": -0.632}, {"measurement": "glycan array binding signal (z-score)", "setting": "[6]", "value": 1.4}, {"measurement": "glycan array binding signal (z-score)", "setting": "[7]", "value": 0.105}, {"measurement": "glycan array binding signal (z-score)", "setting": "[8]", "value": 1.82}, {"measurement": "glycan array binding signal (z-score)", "setting": "[9]", "value": 1.39}, {"measurement": "glycan array binding signal (z-score)", "setting": "[10]", "value": -0.666}, {"measurement": "glycan array binding signal (z-score)", "setting": "[11]", "value": -0.429}, {"measurement": "glycan array binding signal (z-score)", "setting": "Man(a1-3)[Man(a1-6)]Man", "value": -0.077}, {"measurement": "glycan array binding signal (z-score)", "setting": "[12]", "value": 0.357}, {"measurement": "glycan array binding signal (z-score)", "setting": "[13]", "value": 1.01}, {"measurement": "glycan array binding signal (z-score)", "setting": "[14]", "value": -0.578}, {"measurement": "glycan array binding signal (z-score)", "setting": "[15]", "value": -0.451}, {"measurement": "glycan array binding signal (z-score)", "setting": "[16]", "value": 0.475}, {"measurement": "glycan array binding signal (z-score)", "setting": "[17]", "value": -0.106}, {"measurement": "glycan array binding signal (z-score)", "setting": "[18]", "value": 0.19}, {"measurement": "glycan array binding signal (z-score)", "setting": "[19]", "value": 19.4}]}]}
